# Compounds without any hit were thinned out: in the full panel of roughly 83,000, 20% have a hit.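 Cell lines were cultured in 96-well plates, exposed to a single compound concentration, and assessed for percent growth 48 hours later.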 The source made the active and inactive calls. The calls were made as follows: active = growth percent below 10; inactive = the rest.
# Test system: NCI-H322M lung
# Assay: NCI-60 one-dose screen, 48 h (100 = growth as untreated, 0 = no growth, -100 = all killed)
# Settings: 10 µM unless noted
row,SMILES,growth
1,COC(=O)C1(CC(C)=O)NC(=S)NC(=O)C1C#N (configuration not stated),108% (inactive)
2,O=Cc1ccc(Cl)c(Cl)c1,106% (inactive)
3,CC(=O)c1cc(O)ccc1O,97.4% (inactive)
4,Nc1c(Br)cc(O)c2c1C(=O)c1ccccc1C2=O,98.7% (inactive)
5,O=C1CSc2ccccc2N1,109% (inactive)
6,NC(=S)N/N=C/c1ccc(OC(=O)COc2ccccc2)cn1,54% (inactive)
7,CCOc1ccc2c(c1)c(C)cc(C)[n+]2CC,83.2% (inactive)
8,CC1=CC(=Nc2ccc(N(C)C)cc2)C=C(C)C1=O,95.8% (inactive)
9,COc1cc(CC#N)c([N+](=O)[O-])cc1OC,105% (inactive)
10,CCC12OC(COc3ccccc3)CN1CCN2c1ccccc1 (configuration not stated),93.3% [100 µM] (inactive)
11,C=CCOc1ccc(Cl)cc1Cl,113% (inactive)
12,CCc1ccccc1C(=O)N(CC)CC,105% (inactive)
13,Cc1ccc(S(=O)(=O)Oc2ccc3sc4c(CO)ccc(NCCN(C)C)c4c(=O)c3c2)cc1,-98.2% [100 µM] (active)
14,CCOC(=O)c1cc(C)[nH]c(=O)c1C#N,93.6% (inactive)
15,CCN(CC)CCOC(=O)Nc1c(C(C)C)cccc1C(C)C,93.5% (inactive)
16,N#CCCN1C(=O)CCC1C(=O)O (configuration not stated),112% (inactive)
17,NNc1ncccn1,105% (inactive)
18,Cc1cc(=O)n(Nc2ccccc2)c(O)c1C#N,92.4% (inactive)
19,CC(=O)N(C)N=Nc1ccc(C)cc1,92.3% (inactive)

row,SMILES,growth
1,OCC1OC(n2ccc3c2ncn2ncnc32)C(O)C1O (configuration not stated),38.4% (inactive)
2,CC(C)(C)[Si](C)(C)OCC1OC(n2cnc3c(N)ncnc32)CC1OS(C)(=O)=O (configuration not stated),109% (inactive)
3,c1ccc(Oc2c3ccccc3nc3ccccc23)cc1,56.3% (inactive)
4,CN(C)c1ccc2c(N(C)C)cc(N(C)C)nc2c1,64.9% (inactive)
5,CC(C)N(CCCC#N)C(C)C,104% (inactive)
6,COc1ccc(-c2csc(NC(=O)Nc3nc(-c4ccc(OC)cc4)cs3)n2)cc1,90.1% (inactive)
7,CCOC(OCC)C(=O)c1ccccc1,100% (inactive)
8,CC1CC(C)S(=O)(=O)C1 (configuration not stated),113% (inactive)
9,Clc1cccc(Cl)c1C1CSc2ccccc2N=C1c1ccccc1 (configuration not stated),86.3% (inactive)
10,CCOc1ccc(C(=O)O)cc1,108% (inactive)
11,CCN(CC)CCCC(C)NC(=S)N/N=C(\C)c1ccccn1 (configuration not stated),31.9% (inactive)
12,C[n+]1cc2cc3c(cc2c2ccccc21)OCO3,39% (inactive)
13,Cc1cccc2ccccc12,103% (inactive)
14,Cn1c2ccccc2c2nnc(NCCCCO)nc21,99.3% (inactive)
15,Cc1nc(C)c(C(=O)O)cc1C(=O)O,126% (inactive)
16,C/C(=N\Nc1ccc([N+](=O)[O-])cc1[N+](=O)[O-])c1ccc(Br)cc1,106% (inactive)
17,CC(=O)OC/C(C)=C\CC(C)COC(C)=O (configuration not stated),102% (inactive)
18,CCOc1ccccc1NC(=O)CCl,107% (inactive)

# Source: PubChem BioAssay (NCI)
